According to PubChem BioAssay (NCI):
Compounds without any hit were thinned out: in the full panel of roughly 79,000, 15% have a hit. Unmarked numbers belong to inactive results. Active and inactive are the calls of the source. Cut-off read from the data, not from the text of the source: active = growth inhibition above about 70%; inactive = the rest.

Tests used:
[1] = NCI Yeast Anticancer Drug Screen. Data for the rad50 strain (AID 155);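 note: 0% = growth of vehicle-only cultures of the same strain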; conditions: S. cerevisiae rad50 strain growth inhibition; at 50.0 µM; hits give high values
Summary of the method: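 DNA repair mutant yeast, compound exposure, growth read-out; inhibition is taken relative to vehicle.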

[2] = NCI Yeast Anticancer Drug Screen. Data for the mec2-1 strain (AID 157); conditions: S. cerevisiae mec2-1 strain, at 50.0 µM, hits give high values
Summary of the method: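 Test agents were screened against the mec2-1 yeast strain, with defined DNA repair or cell cycle alteration. Growth was scored as inhibition against vehicle-only controls.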

[3] = NCI Yeast Anticancer Drug Screen. Data for the sgs1 mgt1 strain (AID 161);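 note: 0% = growth of cultures given vehicle only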; conditions: S. cerevisiae sgs1 mgt1 strain, at 50.0 µM, hits give high values
Summary of the method: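 Inhibition of yeast growth, normalised to vehicle-treated controls, is reported for a strain bearing genetic alterations in DNA damage repair.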

[4] = NCI Yeast Anticancer Drug Screen. Data for the cln2 rad14 strain (AID 165);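 note: 0% = growth equal to vehicle treated cultures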; conditions: S. cerevisiae cln2 rad14 strain, at 50.0 µM, hits give high values
Summary of the method: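 Growth of compound-exposed yeast (cln2 rad14 genotype) measured and expressed as inhibition relative to vehicle.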

[5] = NCI Yeast Anticancer Drug Screen. Data for the bub3 strain (AID 167); conditions: S. cerevisiae bub3 mutant strain, at 50.0 µM, hits give high values
Summary of the method: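 In this screen, a yeast mutant lacking normal mitotic checkpoint function is challenged with compound. Relative growth versus vehicle gives the inhibition value.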

[6] = NCI Yeast Anticancer Drug Screen. Data for the mlh1 rad18 strain (AID 175); conditions: S. cerevisiae mlh1 rad18 strain growth inhibition; at 50.0 µM; hits give high values
Summary of the method: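 In this whole-cell yeast screen, a strain with altered DNA damage repair is challenged with compound, and its growth is measured against matched vehicle-treated controls.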

SMILES: N#Cc1ccc(NN=NCCCCCCl)cc1
- growth inhibition [1]: 22.7%
- growth inhibition [2]: -3.2%
- growth inhibition [3]: 1.25%
- growth inhibition [4]: 8.5%
- growth inhibition [5]: 15.8%
- growth inhibition [6]: 1.55%

SMILES: CCN(CC)Cc1ncccc1O
- growth inhibition [1]: 8.5%
- growth inhibition [2]: -15.8%
- growth inhibition [3]: -22.4%
- growth inhibition [4]: -2.25%
- growth inhibition [5]: -5.8%
- growth inhibition [6]: 16.1%

SMILES: c1ccc(N=C2NNC(=Nc3ccccc3)NN2)cc1
- growth inhibition [1]: -17.9%
- growth inhibition [2]: 2.2%
- growth inhibition [3]: 5.4%
- growth inhibition [4]: 1.85%
- growth inhibition [5]: 3.35%
- growth inhibition [6]: 7.65%

SMILES: CCOC(=O)CN
- growth inhibition [1]: -0.25%
- growth inhibition [2]: 7.7%
- growth inhibition [3]: 2.15%
- growth inhibition [4]: -0.4%
- growth inhibition [5]: -2%
- growth inhibition [6]: 14.1%

SMILES: CCCNCc1cccc2ccnc(C)c12
- growth inhibition [1]: 40.9%
- growth inhibition [2]: 9.6%
- growth inhibition [3]: 0.45%
- growth inhibition [4]: 17.6%
- growth inhibition [5]: 15.9%
- growth inhibition [6]: 28.6%

SMILES: CC/C(=N\N=C(/CC)c1ccc[nH]1)c1ccc[nH]1
- growth inhibition [1]: 36.8%
- growth inhibition [2]: -23.8%
- growth inhibition [3]: 10.2%
- growth inhibition [4]: 5.9%
- growth inhibition [5]: 23.3%
- growth inhibition [6]: 9.25%

SMILES: N#CC(C#N)CN(C1=NCCO1)c1cccc2c1CCCC2
- growth inhibition [1]: -16.6%
- growth inhibition [2]: 8.4%
- growth inhibition [3]: -3.6%
- growth inhibition [4]: -24.6%
- growth inhibition [5]: -12.4%
- growth inhibition [6]: 14.3%

SMILES: CC(NC(=O)N=Nc1ccccc1)C(=O)O (stereo unspecified)
- growth inhibition [1]: -3.05%
- growth inhibition [2]: -8.95%
- growth inhibition [3]: -9.6%
- growth inhibition [4]: -39%
- growth inhibition [5]: -11.1%
- growth inhibition [6]: 6.2%

SMILES: O=c1c2ccccc2c2nccn2c2ccccc12
- growth inhibition [1]: 13.8%
- growth inhibition [2]: 3%
- growth inhibition [3]: 19.1%
- growth inhibition [4]: -9.1%
- growth inhibition [5]: -0.3%
- growth inhibition [6]: -5.25%

SMILES: CS(=O)(=O)N/N=C/C1C=CC=CC1 (stereo unspecified)
- growth inhibition [1]: -6.9%
- growth inhibition [2]: 0.7%
- growth inhibition [3]: -6.25%
- growth inhibition [4]: -24.4%
- growth inhibition [5]: -12.2%
- growth inhibition [6]: -26.6%

SMILES: CCCCCCN(CCCCCC)C(=S)N/N=C(\C)c1ccccn1
- growth inhibition [1]: 85% (active)
- growth inhibition [2]: 85.5% (active)
- growth inhibition [3]: 83.7% (active)
- growth inhibition [4]: 72.3% (active)
- growth inhibition [5]: 87.6% (active)
- growth inhibition [6]: 82.2% (active)

SMILES: N#CCCc1ccnc2ccccc12
- growth inhibition [1]: 1.7%
- growth inhibition [2]: -6.4%
- growth inhibition [3]: 1.25%
- growth inhibition [4]: -43%
- growth inhibition [5]: -3.8%
- growth inhibition [6]: -14.8%

SMILES: Nc1ncnc2c1nc(-c1ccccc1)n2C1OC(CO)C(O)C1O (stereo unspecified)
- growth inhibition [1]: 27.4%
- growth inhibition [2]: 35.2%
- growth inhibition [3]: -10.7%
- growth inhibition [4]: 9.75%
- growth inhibition [5]: 35.5%
- growth inhibition [6]: 34.4%

SMILES: CC(=O)[CH-]C(=O)c1ccccc1.CC(=O)[CH-]C(=O)c1ccccc1.CC[C@H](/C=C/C(C)[C@H]1CCC2[C@@H]3CC=C4C[C@@H]([O-])CC[C@]4(C)C3CC[C@@]21C)C(C)C.CC[O-].[Ti+4] (stereo partly specified)
- growth inhibition [1]: 8%
- growth inhibition [2]: -4.6%
- growth inhibition [3]: -2.45%
- growth inhibition [4]: -2.3%
- growth inhibition [5]: 5.3%
- growth inhibition [6]: -12.2%

SMILES: N#CC(=O)Nc1ccc(F)cc1
- growth inhibition [1]: -58.3%
- growth inhibition [2]: -2.35%
- growth inhibition [3]: -6.15%
- growth inhibition [4]: -8%
- growth inhibition [5]: 1.9%
- growth inhibition [6]: 3.2%

SMILES: CC1(C#N)N(C(=O)c2ccccc2)c2ccccc2N1C(=O)c1ccccc1
- growth inhibition [1]: 18.6%
- growth inhibition [2]: 50.2%
- growth inhibition [3]: 46.2%
- growth inhibition [4]: 27.2%
- growth inhibition [5]: 36%
- growth inhibition [6]: 24.9%

SMILES: CCCNc1nc(C)nc2[nH]cc(C)c12
- growth inhibition [1]: 7.35%
- growth inhibition [2]: -5.1%
- growth inhibition [3]: -3.15%
- growth inhibition [4]: -31.1%
- growth inhibition [5]: -7.7%
- growth inhibition [6]: -7.65%

SMILES: NCCCCC(N)C(=O)O (stereo unspecified)
- growth inhibition [1]: 7.4%
- growth inhibition [2]: 9.25%
- growth inhibition [3]: -33.9%
- growth inhibition [4]: 8.55%
- growth inhibition [5]: -2.1%
- growth inhibition [6]: 22%

SMILES: CCCC/C(=N/O)c1ccccc1
- growth inhibition [1]: 7.4%
- growth inhibition [2]: 0.7%
- growth inhibition [3]: -2.65%
- growth inhibition [4]: -9.1%
- growth inhibition [5]: -21.6%
- growth inhibition [6]: -6.95%

SMILES: CCCCC(C)(CCN)CCCC
- growth inhibition [1]: 5.05%
- growth inhibition [2]: 1.4%
- growth inhibition [3]: -5.05%
- growth inhibition [4]: 7.4%
- growth inhibition [5]: -3%
- growth inhibition [6]: 0.1%

SMILES: COc1ccc(/C=N/NC(=O)c2ccccc2NC(=O)c2ccccc2Cl)cc1
- growth inhibition [1]: 17.4%
- growth inhibition [2]: -25.1%
- growth inhibition [3]: 29.1%
- growth inhibition [4]: -13.7%
- growth inhibition [5]: 7.25%
- growth inhibition [6]: 24.7%

SMILES: CC1=NN(C(=O)c2ccc(Cl)cc2)C(=O)/C1=C/c1ccccc1O
- growth inhibition [1]: 4.25%
- growth inhibition [2]: -14.4%
- growth inhibition [3]: -28.9%
- growth inhibition [4]: -7.55%
- growth inhibition [5]: 12.3%
- growth inhibition [6]: -18.8%

SMILES: O=C(O)c1ccc([N+](=O)[O-])cc1Cl
- growth inhibition [1]: -11.9%
- growth inhibition [2]: -10%
- growth inhibition [3]: -1.55%
- growth inhibition [4]: 8.15%
- growth inhibition [5]: -3.25%
- growth inhibition [6]: -7.55%

SMILES: O=C(OC(c1ccc(Cl)cc1)c1ccc(Cl)cc1)C(c1ccc(Cl)cc1)c1ccc(Cl)cc1
- growth inhibition [1]: 15.5%
- growth inhibition [2]: 10.4%
- growth inhibition [3]: 14.8%
- growth inhibition [4]: -13.5%
- growth inhibition [5]: -3.35%
- growth inhibition [6]: 30.7%

SMILES: NC(=O)c1ccccc1NC(=O)Nc1ccc(Cl)cc1
- growth inhibition [1]: -3.6%
- growth inhibition [2]: 20.8%
- growth inhibition [3]: 13.8%
- growth inhibition [4]: -15.3%
- growth inhibition [5]: 21.5%
- growth inhibition [6]: 27%

SMILES: CCOC(=O)/C(=C\c1c(C)[nH]c2ccccc12)P(=O)(OCC)OCC
- growth inhibition [1]: -15.2%
- growth inhibition [2]: -15.7%
- growth inhibition [3]: -22.9%
- growth inhibition [4]: -0.3%
- growth inhibition [5]: -8.95%
- growth inhibition [6]: 11.5%

SMILES: CC1=NN2C(=O)C(C)SC2=NC(C)(C)C1 (stereo unspecified)
- growth inhibition [1]: -5.6%
- growth inhibition [2]: -17.9%
- growth inhibition [3]: -3.15%
- growth inhibition [4]: 29.2%
- growth inhibition [5]: -8.2%
- growth inhibition [6]: -16.3%

SMILES: COc1cc(OC)c(C2CC(C)(O)Oc3cc4c(cc32)OCO4)c(OC)c1 (stereo unspecified)
- growth inhibition [1]: 17.4%
- growth inhibition [2]: 3.8%
- growth inhibition [3]: 26.9%
- growth inhibition [4]: 3.9%
- growth inhibition [5]: 22.1%
- growth inhibition [6]: 11.8%

SMILES: COC/C=C(\C)CC/C=C(\C)CCC=C(C)C
- growth inhibition [1]: -8.2%
- growth inhibition [2]: 0.95%
- growth inhibition [3]: -1.2%
- growth inhibition [4]: 22.6%
- growth inhibition [5]: -27.3%
- growth inhibition [6]: 2.95%

SMILES: CC(C)OC(=O)NN(C)c1ccccc1
- growth inhibition [1]: 15.4%
- growth inhibition [2]: 11.1%
- growth inhibition [3]: 14%
- growth inhibition [4]: -54.3%
- growth inhibition [5]: 3.9%
- growth inhibition [6]: 13.8%

SMILES: NC(CSS(=O)(=O)O)C(=O)O (stereo unspecified)
- growth inhibition [1]: 3.05%
- growth inhibition [2]: -2.4%
- growth inhibition [3]: -1.55%
- growth inhibition [4]: -31.9%
- growth inhibition [5]: -12.8%
- growth inhibition [6]: 2.6%

SMILES: O=[N+]([O-])c1ccc(CN2CCC(C(=S)Nc3ccccc3)=C2c2ccccc2)cc1
- growth inhibition [1]: 9.6%
- growth inhibition [2]: 0.3%
- growth inhibition [3]: 8.8%
- growth inhibition [4]: 9.05%
- growth inhibition [5]: -1.2%
- growth inhibition [6]: 12.4%

SMILES: COC(C(=O)C(O)C(C)O)C1CC2C=C3C=C(OC4CC(OC5CC(O)C(OC)C(C)O5)C(OC(C)=O)C(C)O4)C(C)C(=O)C3=C(O)C2=C(O)C1OC1CC(OC2CC(OC3CC(C)(O)C(OC(=O)C(C)C)C(C)O3)C(O)C(C)O2)C(O)C(C)O1 (stereo unspecified)
- growth inhibition [1]: 51%
- growth inhibition [2]: 50.7%
- growth inhibition [3]: 38.5%
- growth inhibition [4]: 81.9% (active)
- growth inhibition [5]: 26.4%
- growth inhibition [6]: 45.8%

SMILES: O=C(O)CCC(=O)Nc1ccc(Cl)cc1
- growth inhibition [1]: 8%
- growth inhibition [2]: 5.7%
- growth inhibition [3]: -0.05%
- growth inhibition [4]: -16.1%
- growth inhibition [5]: 5.15%
- growth inhibition [6]: 5.55%

SMILES: CCC1C(OC)=CC2(CC)CC1(OC)OC2=O (stereo unspecified)
- growth inhibition [1]: -4.75%
- growth inhibition [2]: -0.3%
- growth inhibition [3]: -1.2%
- growth inhibition [4]: -2.45%
- growth inhibition [5]: 7.45%
- growth inhibition [6]: -3.35%

SMILES: O=[N+]([O-])c1ccc2c(c1)Cc1cccc([N+](=O)[O-])c1-2
- growth inhibition [1]: 2%
- growth inhibition [2]: -2.1%
- growth inhibition [3]: 0.25%
- growth inhibition [4]: -21.9%
- growth inhibition [5]: -5.9%
- growth inhibition [6]: 9.5%

SMILES: O=C(/C=C/c1ccco1)N1CCN(Cc2ccccc2)CC1
- growth inhibition [1]: 3.7%
- growth inhibition [2]: 8.15%
- growth inhibition [3]: 23%
- growth inhibition [4]: 32.2%
- growth inhibition [5]: 53%
- growth inhibition [6]: 14.4%

SMILES: Nc1ccc(C(=O)O)c(N)c1
- growth inhibition [1]: -4.35%
- growth inhibition [2]: 1.45%
- growth inhibition [3]: -14.1%
- growth inhibition [4]: -40.3%
- growth inhibition [5]: -22.5%
- growth inhibition [6]: -1.1%

SMILES: NC(=O)[N+](=CC(=S)Nc1ccccc1Cl)C(N)=O
- growth inhibition [1]: -43.3%
- growth inhibition [2]: -43.5%
- growth inhibition [3]: -36.7%
- growth inhibition [4]: -15.8%
- growth inhibition [5]: -33.4%
- growth inhibition [6]: 34.6%

SMILES: COC(=O)c1cc2ccccc2[nH]1
- growth inhibition [1]: 4%
- growth inhibition [2]: 8%
- growth inhibition [3]: -7.6%
- growth inhibition [4]: -15.3%
- growth inhibition [5]: -11.9%
- growth inhibition [6]: -13.8%

SMILES: CC/C(C=O)=C\NC(=O)Nc1ccccc1
- growth inhibition [1]: 9.35%
- growth inhibition [2]: -21.6%
- growth inhibition [3]: 0.8%
- growth inhibition [4]: -22.9%
- growth inhibition [5]: -26.6%
- growth inhibition [6]: 1.1%
